# Results reported in PubChem BioAssay (Tox21).
# Values joined by “and” are separate entries in the source; they are usually repeats but may differ in a detail not shown here. Equal entries are not always repeated. Records with an inconclusive call do not appear. Entries that show only a call come without a potency. Some structures have more than one record in an assay (separate samples or runs), and their calls can disagree. Active and inactive are the calls of the source. Unless noted, the call rests on the fitted dose curve; in most records, active means well fitted curve in the direction sought with a large enough effect in the repeat runs; inconclusive means weak or mixed curves; inactive means no such curve, though single readings can be large; an effect the other way counts as inactive or inconclusive.
# Assays:
# [1] = qHTS assay for small molecule agonists of the p53 signaling pathway (AID 651631; calls by dose curve; further: nearly all actives have a fitted effect of over 15% in size; further: potency means the concentration at half of the fitted maximal effect)
# Method in brief: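 Readout was fluorescence from the LiveBLAzer FRET substrate, applied for 2 h at room temperature after 16 h compound exposure at 37 °C. Cells were the p53RE-bla HCT-116 line, with beta-lactamase driven by p53 response elements.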
# [2] = qHTS assay for small molecules that induce genotoxicity in human embryonic kidney cells expressing luciferase-tagged ATAD5 (AID 651632); further: nearly all actives have a fitted effect of over 15% in size; further: potency means the concentration at half of the fitted maximal effect
# Method in brief: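 Test compounds were delivered by pin tool onto HEK293T reporter cells (2,000/well) expressing ATAD5 fused to luciferase. After 16 hr at 37C, 5% CO2, Amplite was added for 30 min at room temperature and luminescence was measured.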
# [3] = qHTS assay for small molecule agonists of the p53 signaling pathway - cell viability (AID 651633; calls by dose curve; further: nearly all actives have a fitted effect of over 30% in size; further: potency means the concentration at half of the fitted maximal effect)
# Method in brief: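 p53RE-bla cells, seeded at 4,000 per well and rested 5 h at 37 C/5% CO2, received compounds in DMSO for 16 h at 37 C. CellTiter-Glo was then added, and luminescence was read after 30 min at room temperature to gauge cytotoxicity.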
# [4] = qHTS assay for small molecules that induce genotoxicity in human embryonic kidney cells expressing luciferase-tagged ATAD5 - cell viability (AID 651634; calls by dose curve; further: nearly all actives have a fitted effect of over 25% in size; further: potency means the concentration at half of the fitted maximal effect)
# Method in brief: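 Quantitative high-throughput format. HEK293T cells expressing ATAD5 fused to luciferase were plated at 2,000 cells/well and treated 15.5 hr with compound versus DMSO. Viability was determined by fluorescent live-cell protease substrate, 30 min at 37C.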
# [5] = qHTS assay for small molecule disruptors of the mitochondrial membrane potential - cell viability (AID 720634; calls by dose curve;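 further: human HepG2 liver cancer cells; series mostly up to about 83 µM; nearly all actives have a fitted effect of over 20% in size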)
# Method in brief: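 Same-well counter-screen: following the MMP dye addition, CellTiter-Glo was added to 1 hr compound-treated HepG2 cells and luminescence read after 30 min at room temperature.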
# [6] = qHTS assay for small molecule disruptors of the mitochondrial membrane potential (AID 720635); further: potency means the concentration at half of the fitted maximal effect
# Method in brief: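 HepG2 cells (2,000/well) attached overnight at 37C, then took compound for 1 hr at 37C, 5% CO2. Mito-MPS dye was added for 30 min; fluorescence was read at 490/535 nm (monomers) and 540/590 nm (aggregates).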
# [7] = qHTS assay to test for compound auto fluorescence at 590 nm (red) in HepG2 cells (AID 720674)
# Method in brief: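 Compound auto-fluorescence is scored relative to Rose Bengal sodium, measured at 540/590 nm in live HepG2 cultures after 1 hr compound contact (37 C, 5% CO2).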
# [8] = qHTS assay to test for compound auto fluorescence at 535 nm (green) in HepG2 cells (AID 720675)
# [9] = qHTS assay to test for compound auto fluorescence at 460 nm (blue) in HEK293 cells (AID 720678)
# Method in brief: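 Triamterene serves as the blue fluorophore standard. Compound signal at 405/460 nm is read in HEK293 wells (2,000 cells, 10% dialyzed FBS) after overnight treatment at 37C.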
# [10] = qHTS assay to test for compound auto fluorescence at 590 nm (red) in HEK293 cells (AID 720679)
# Method in brief: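 We plated HEK293 cells in 10% dialyzed FBS medium, let them adhere for 4-5 hr, then added 23 nL compound. Overnight at 37C and 5% CO2 preceded fluorescence measurement at 540/590nm.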
# [11] = qHTS assay to test for compound auto fluorescence at 535 nm (green) in HEK293 cells (AID 720680)
# [12] = qHTS assay to test for compound auto fluorescence at 535 nm (green) in HEK293 cell free culture (AID 720682)
# Method in brief: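 Compounds were pin-transferred into cell-free DMEM with 10% FBS, and green fluorescence was read at excitation 485 nm and emission 535 nm. Intensities were expressed as fluorescein-equivalent values.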
# [13] = qHTS assay to test for compound auto fluorescence at 590 nm (red) in HEK293 cell free culture (AID 720683)
# Method in brief: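 Tox21 10K library compounds were pinned into cell-free DMEM with 10% FBS and fluorescence was read at excitation 540 nm. Activity is expressed as Rose Bengal sodium equivalency.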
# [14] = qHTS assay to test for compound auto fluorescence at 590 nm (red) in HepG2 cell free culture (AID 720684)
# Method in brief: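 Ex 540 / Em 590 nm read of compound in cell-free MEM (10% FBS). Rose Bengal sodium reference.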
# [15] = qHTS assay to test for compound auto fluorescence at 460 nm (blue) in HepG2 cell free culture (AID 720685)
# Method in brief: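 Cell-free plates of MEM plus 10% FBS received 23 nL compound or DMSO vehicle; blue-channel (405/460 nm) intensity scored against triamterene as reference fluorophore.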
# [16] = qHTS assay to test for compound auto fluorescence at 535 nm (green) in HepG2 cell free culture (AID 720686)
# [17] = qHTS assay to test for compound auto fluorescence at 460 nm (blue) in HepG2 cells (AID 720687)
# Method in brief: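 Cells (2,000/well in MEM with 10% FBS) attached overnight at 37 C, then were exposed to compound or DMSO for 1 hr at 37 C, 5% CO2. Fluorescence read at Ex/Em 405/460 nm, expressed as triamterene-equivalent signal.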
# [18] = target: Glucocorticoid receptor (Homo sapiens) (UniProt P04150); assay: qHTS assay to identify small molecule agonists of the glucocorticoid receptor (GR) signaling pathway (AID 720691; active means well fitted activation curve with a large enough effect in the signal ratio in the repeat runs, not every such curve was filed as active; the % refers to the signal ratio)
# Chain of Glucocorticoid receptor (Homo sapiens) (P04150 whole entry, looked up): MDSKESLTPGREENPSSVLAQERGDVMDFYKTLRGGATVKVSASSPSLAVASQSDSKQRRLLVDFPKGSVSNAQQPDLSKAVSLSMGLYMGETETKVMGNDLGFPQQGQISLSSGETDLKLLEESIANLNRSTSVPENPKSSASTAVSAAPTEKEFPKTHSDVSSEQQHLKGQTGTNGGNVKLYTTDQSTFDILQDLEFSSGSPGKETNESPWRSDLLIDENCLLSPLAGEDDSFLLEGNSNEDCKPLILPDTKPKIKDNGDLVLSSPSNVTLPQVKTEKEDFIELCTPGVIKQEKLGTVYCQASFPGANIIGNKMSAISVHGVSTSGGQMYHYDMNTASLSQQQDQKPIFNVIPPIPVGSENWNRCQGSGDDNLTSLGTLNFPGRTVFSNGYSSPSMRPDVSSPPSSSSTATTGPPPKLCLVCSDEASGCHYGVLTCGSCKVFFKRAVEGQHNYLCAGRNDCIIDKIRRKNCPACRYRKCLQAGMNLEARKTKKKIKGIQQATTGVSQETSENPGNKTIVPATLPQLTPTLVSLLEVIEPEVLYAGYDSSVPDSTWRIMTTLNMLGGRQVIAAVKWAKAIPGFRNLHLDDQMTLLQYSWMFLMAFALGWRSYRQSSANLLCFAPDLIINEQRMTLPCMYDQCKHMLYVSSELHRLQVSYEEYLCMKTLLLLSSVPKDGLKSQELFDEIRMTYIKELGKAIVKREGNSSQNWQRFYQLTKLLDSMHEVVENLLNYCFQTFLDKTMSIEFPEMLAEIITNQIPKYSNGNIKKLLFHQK
# Method in brief: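 A HeLa cervical cancer line expressing GR and a glucocorticoid response element-driven beta-lactamase gene is treated with compounds for 18 h; LiveBLAzer B/G FRET substrate is then applied and fluorescence read.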
# [19] = target: Glucocorticoid receptor (Homo sapiens) (UniProt P04150); assay: qHTS assay to identify small molecule antagonists of the glucocorticoid receptor (GR) signaling pathway (AID 720692; active means well fitted inhibition curve with a large enough effect in the signal ratio in the repeat runs, not every such curve was filed as active; the % refers to the signal ratio; further: potency means the concentration at half of the fitted maximal effect)
# Method in brief: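 GRE-bla HeLa line, dex-stimulated (5 nM final). Compound exposure 18 h, 37 C. Beta-lactamase FRET read after 2 h RT substrate.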
# [20] = qHTS assay to test for compound auto fluorescence at 460 nm (blue) in HEK293 cell free culture (AID 720681)
# Method in brief: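 Test compounds were pinned into cell-free culture medium (DMEM with 10% FBS) and fluorescence was read directly at Ex/Em 405/460 nm. Signals were expressed as fluorescence equivalents of triamterene, with DMSO vehicle as control.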
Compound,Potency [1],Potency [2],Potency [3],Potency [4],Potency [5],Potency [6],outcome [7],outcome [8],Potency [9],outcome [10],outcome [11],outcome [12],outcome [13],outcome [14],Potency [15],outcome [16],Potency [17],Potency [18],Potency [19],Potency [20]
CC[C@]1(O)C[C@H]2CN(CCc3c([nH]c4ccccc34)[C@@](C(=O)OC)(c3cc4c(cc3OC)N(C=O)[C@H]3[C@@](O)(C(=O)OC)[C@H](OC(C)=O)[C@]5(CC)C=CCN6CC[C@]43[C@@H]65)C2)C1,0.0084 µM (active),0.75 µM (active),inactive,0.0473 µM (active),inactive,3.76 µM (active),inactive,inactive,inactive,inactive,inactive,inactive,inactive,inactive,inactive,inactive,inactive,,,
COc1cc(C(=O)NCCCCCC(=O)O)cc(OC)c1OC,inactive,inactive,inactive,inactive,inactive,inactive,inactive,inactive,inactive,inactive,,inactive,inactive,inactive,inactive,inactive,inactive,inactive,inactive,
c1csc(SSc2cccs2)c1,inactive,inactive,inactive,inactive,inactive,inactive,inactive,inactive,inactive,inactive,inactive,inactive,inactive,inactive,inactive,inactive,inactive,,inactive,inactive
O=C1c2ccccc2C(=O)C1c1ccc(Br)cc1,inactive,inactive,inactive,inactive,inactive,inactive,inactive,inactive,inactive,,inactive,inactive,inactive,inactive,inactive,inactive,inactive,,,inactive
O=C(O)CCC(=O)C(=O)O,inactive,inactive,inactive,inactive,inactive,inactive,inactive,inactive,inactive,inactive,inactive,inactive,inactive,inactive,inactive,inactive,inactive,inactive,inactive,inactive
CC(C)(O)c1ccc(CNC(=O)c2cccnc2Oc2ccc3nonc3c2)cc1,inactive,inactive,inactive,inactive,inactive,inactive,inactive,inactive,inactive,inactive,inactive,inactive,inactive,inactive,inactive,inactive,inactive,inactive,inactive,inactive
O=c1[nH]ncc2ccccc12,inactive,inactive,inactive,inactive,inactive,inactive,inactive,inactive,inactive,inactive,inactive,inactive,inactive,inactive,inactive,inactive,inactive,inactive,inactive,inactive
CCOC(=O)/C=C/C(=O)OCC,inactive,inactive,inactive,inactive,inactive,inactive,inactive,inactive,inactive,inactive,inactive,inactive,inactive,inactive,inactive,inactive,inactive,inactive,inactive,inactive
CCCCCCCCN,inactive,inactive,inactive,inactive,inactive,inactive,inactive,inactive,inactive,inactive,,inactive,inactive,inactive,inactive,inactive,inactive,,,inactive
CCCCCCCC/C=C\CCCCCCCCCCCC(=O)O,inactive,inactive,inactive,inactive,inactive,inactive,inactive,inactive,inactive,inactive,inactive,inactive,inactive,inactive,inactive,inactive,inactive,,,inactive
CCOC(=O)c1ccc(OCCN2C[C@H](O)[C@@H](O)[C@H](O)[C@H]2CO)cc1,inactive,inactive,inactive,inactive,inactive,inactive,inactive,inactive,inactive,,inactive,inactive,inactive,inactive,inactive,inactive,inactive,,inactive,inactive
O=C(O)C[C@H](NC(=O)OCc1ccccc1)C(=O)O,inactive,inactive,inactive,inactive,inactive,inactive,inactive,inactive,inactive,,inactive,inactive,inactive,inactive,inactive,inactive,inactive,inactive,inactive,inactive
FC(F)(F)c1ccccc1Cl,inactive,inactive,inactive,inactive,inactive,inactive,inactive,inactive,inactive,inactive,inactive,inactive,inactive,,inactive,inactive,inactive,,inactive,inactive
O=C1CCCCCCCCCCOCCCCO1,inactive,inactive,inactive,inactive,inactive,inactive,inactive,inactive,inactive,inactive,inactive,inactive,inactive,,inactive,inactive,inactive,inactive,inactive,
COc1cc(Nc2c(C#N)cnc3cc(OCCCN4CCN(C)CC4)c(OC)cc23)c(Cl)cc1Cl,11.9 µM (active),inactive,26.6 µM (active),29.8 µM (active),inactive,0.376 µM (active),inactive,inactive,inactive,inactive,inactive,inactive,inactive,inactive,inactive,,inactive,,,inactive
Cc1ccc(OC(=O)c2ccccc2O)cc1,inactive,inactive,inactive,inactive,inactive,inactive,inactive,inactive,inactive,inactive,inactive,inactive,inactive,inactive,inactive,,inactive,,,inactive
CC(CO)CO,inactive,inactive,inactive,inactive,inactive,inactive,inactive,inactive,inactive,,inactive,inactive,inactive,,inactive,inactive,inactive,inactive,inactive,inactive
O[C@@H]1CO[C@H]2[C@@H]1OC[C@@H]2O,inactive,inactive,inactive,inactive,inactive,inactive,inactive,inactive,inactive,inactive,inactive,inactive,inactive,inactive,inactive,inactive,inactive,,inactive,inactive
CC(=O)[C@H]1[C@H](C#N)C[C@H]2[C@@H]3CC=C4C[C@@H](O)CC[C@]4(C)[C@H]3CC[C@@]21C,inactive,inactive,inactive,inactive,inactive,inactive,inactive,inactive,inactive,inactive,,inactive,inactive,inactive,inactive,inactive,inactive,inactive,10.6 µM (active),inactive
CC(C)Nc1cccnc1N1CCN(C(=O)c2cc3cc(NS(C)(=O)=O)ccc3[nH]2)CC1,inactive,inactive,inactive,inactive,inactive,26.6 µM (active),inactive,inactive,inactive,inactive,inactive,inactive,inactive,inactive,inactive,inactive,inactive,inactive,,inactive
C=C1C[C@@]23CC[C@H]4[C@@](C)(CCC[C@@]4(C)C(=O)O[C@@H]4O[C@H](CO)[C@@H](O)[C@H](O)[C@H]4O)[C@@H]2CC[C@]1(O[C@@H]1O[C@H](CO)[C@@H](O)[C@H](O[C@@H]2O[C@H](CO)[C@@H](O)[C@H](O)[C@H]2O)[C@H]1O[C@@H]1O[C@H](CO)[C@@H](O)[C@H](O)[C@H]1O)C3,inactive,inactive,inactive,inactive,inactive,inactive,inactive,inactive,inactive,,inactive,inactive,inactive,inactive,inactive,inactive,inactive,inactive,,inactive
Cc1[nH]cnc1CN1CCc2c(c3ccccc3n2C)C1=O,inactive,inactive,inactive,inactive,inactive,inactive,inactive,inactive,inactive,inactive,inactive,inactive,inactive,inactive,inactive,inactive,inactive,,,inactive
C=Cc1ccc(S(=O)(=O)O)cc1,inactive,inactive,inactive,inactive,inactive,inactive,inactive,inactive,inactive,inactive,inactive,inactive,inactive,inactive,inactive,,inactive,inactive,inactive and 19.5 µM (active),inactive
O=C1NCCN1CCO,inactive,inactive,inactive,inactive,inactive,inactive,inactive,inactive,inactive,,inactive,inactive,inactive,inactive,inactive,inactive,inactive,,,inactive
CC(C)(C)C(=O)C(=O)O,inactive,inactive,inactive,inactive,inactive,inactive,inactive,inactive,inactive,inactive,inactive,inactive,inactive,inactive,inactive,inactive,inactive,inactive,inactive,
CCCCCCC(C)(C)C(=O)O,inactive,inactive,inactive,inactive,inactive,inactive,inactive,inactive,inactive,inactive,,inactive,inactive,inactive,inactive,inactive,inactive,,inactive,inactive
Cc1ccc(CO)cc1,inactive,inactive,inactive,inactive,inactive,inactive,inactive,inactive,inactive,,inactive,inactive,inactive,inactive,inactive,inactive,inactive,inactive,inactive,inactive
Cc1ccc(C(C)(C)O)cc1,inactive,inactive,inactive,inactive,inactive,inactive,inactive,inactive,inactive,inactive,inactive,inactive,inactive,inactive,inactive,inactive,inactive,inactive,inactive,
Cc1cc(C)cc(N)c1,inactive,inactive,inactive,inactive,inactive,inactive,inactive,inactive,inactive,inactive,inactive,inactive,inactive,inactive,inactive,inactive,inactive,inactive,inactive,inactive
